Screening data as filed in PubChem.
Only a selection was taken, and hits are over-represented in it overall.
Pf Dd2 inh = blocks in vitro growth of P. falciparum Dd2 | Potency, µM (top dose mostly 28.9 µM), for the others: at the top dose activity, negative = inhibition, usual class: inhibitors | 120,000 compounds, 4.3% hits | AID 1347417 | P. falciparum Dd2 growth, SYBR Green, 72 h; active = well fitted inhibition curve with a large enough effect;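 note: plate controls were DMSO vehicle for no effect and reference drug for full effect; nearly all actives have a fitted effect of over 65% in size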
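Infected erythrocytes (Dd2, 0.3% parasitemia, 2.5% hematocrit final) are added to compound in RPMI-1640/Albumax II medium, grown 72 h at 37C in low oxygen, then lysed with saponin/Triton-X containing SYBR Green and read by fluorescence.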
* hit, by the source's call; i = inactive; [ ] = dose if it differs, or a comment. Potency is the fitted concentration of half-maximal effect.

SMILES | Pf Dd2 inh
Cc1ccc(NC(=O)C2CCC(CNS(=O)(=O)c3cccc4nsnc34)CC2)c(Cl)c1 (stereo unspecified) | i
COc1ccc(Cn2nnc(C(=O)Nc3cc(OC)ccc3OC)c2N)cc1 | i
CC(=O)N1CCc2nc(C)nc(-c3ccc(Cl)cc3)c2CC1 | 20%[44.1 µM]
O=C(Nc1ccc(-c2cc(C(F)(F)F)nn2-c2ccccc2)cc1)c1cccc(F)c1 | 11µM*
Cc1ccc(CC(=O)Nc2ccc(-c3nnc4n3CCCC4)cc2)cc1 | i
C=CCC1(CO)CCCN(C(=O)CCN(C)S(C)(=O)=O)C1 (stereo unspecified) | -3%
Cc1nc(-c2ccc(N(C)C)cc2)cc([C@H]2CN3CC[C@H]2C[C@@H]3COC(=O)Nc2ccc(C(C)C)cc2)n1 | 4µM*
O=C1CCN(S(=O)(=O)c2ccccc2)CCCN(C(=O)C2CCOCC2)CCN1 | 0%
COc1ccc(Br)c2c1-c1nc(NC(=O)c3ccc(F)cc3)sc1C2 | 2.8µM*
COc1ccc(C(=O)N[C@H](C)c2onc(-c3ccc(F)cc3)c2C(=O)O)cc1 | 16%[44.1 µM]
COCCCNC(=O)CCC[C@@H]1[C@H]2CCCN3CCC[C@@H](CN1C(=O)c1ccccc1)[C@@H]23 | i
CC(=O)c1cccc(NC(=O)OC[C@H]2C[C@@H]3CCN2C[C@@H]3c2cc(C3CCCC3)nc(-c3ccncc3)n2)c1 | -48%
O=C(c1ccc(N2CCCC(O)C2)nc1)N1CCC(N2CCOCC2)CC1 (stereo unspecified) | 21%
Cc1cnc(C(=O)N2CCC(N3C(=O)C(OCC4CC4)C34CCOCC4)CC2)cn1 (stereo unspecified) | -14%
CC(C)(C)OC(=O)N1CCC(c2c(C(=O)NCCCN3CCc4ccccc4C3)cnn2-c2ccccc2)CC1 | 8.9µM*
COc1cccc(CNC(=O)[C@@H]2C[C@@H](O)CN2C2CCN(C(=O)c3ccccc3)CC2)c1 | -2%
CC(C)N1C[C@H](O)C[C@H]1c1nnc2n1CCN(C(=O)c1ccc(Cn3ccnc3)o1)CC2 | 10%
CCc1ccc(NC(=O)C2CCC(CNS(=O)(=O)c3ccc4c(c3)CC(C)N4C(C)=O)CC2)cc1 (stereo unspecified) | 10µM*
O=C1COCCN1C1CCN(Cc2ccc(C(F)(F)F)cc2)CC1 | -4%
CC1CCN(S(=O)(=O)c2ccc3nc(-c4cccnc4)cc(C(=O)NCCCOC(C)C)c3c2)CC1 | i
O=C(C1CCN(S(=O)(=O)c2ccc(Br)s2)CC1)N1CCN(c2ccc(F)cc2)CC1 | -8%
Cc1cc(N2CCC(NCc3nc[nH]c3C)CC2)nc(-c2ccccc2O)n1 | 10µM*
CC(=O)c1ccc(NC(=O)NC[C@H]2C[C@@H]3CCN2C[C@@H]3c2cc(-c3cccs3)nc(C)n2)cc1 | i
CCCS(=O)(=O)c1nc(S(=O)(=O)c2ccc(C)cc2)c(N(CC)CC)s1 | i
C#C[C@H]1CN2CC[C@H]1C[C@@H]2CNS(=O)(=O)CCC | i
SMILES | Pf Dd2 inh
CCc1cc(N2CCC(Oc3ccccc3OC)(C(=O)O)CC2)nc(C)n1 | i
CN(Cc1ccccc1-n1cccn1)C(=O)C1CC(=O)N(C2CCCC2)C1 (stereo unspecified) | 0%
C[S+](=O)([O-])N1CC2(Cc3ccccc31)CN(C(=O)c1ccc(Cl)nc1)C2 | -24%
C#C[C@H]1CN2CC[C@H]1C[C@@H]2CNCc1cccc(C#N)c1 | 14µM*
COc1ccc(Cn2c(C(=O)O)c(CNCc3ccc(SC)cc3)c3ccc(OC)cc32)cc1 | 7.9µM*
COCCNC(=O)c1cc(-c2ccccc2Oc2ccccc2)cc2ncn(C)c12 | i
Cc1nc(-c2cccs2)cc([C@H]2CN3CC[C@H]2C[C@@H]3CNS(C)(=O)=O)n1 | i
CNC(=O)NC[C@H]1CCN(Cc2ccc(C#N)cc2)C[C@H]1N(C)C | 30%
COc1ccccc1NC(=O)CN1CCC(O)(c2ccc(C)cn2)CC1 | -8%
CO[C@H]1COCCN(C(=O)c2cccc(F)c2)C1 | 13%[44.1 µM]
CC(=O)Nc1ccc(C2(C(=O)O)CCCCC2)cc1 | 3%
COc1ccc(-c2nc(C)nc3c2CCN(CC2CCCCC2)CC3)cc1 | i
COCCOCC(=O)N1CCC2(CC1)CC(N1CCCCC1)CCO2 (stereo unspecified) | 53%
Cc1ncc2n1C(=O)N(C1CCN(CC3CC3)CC1)C2 | 24%[44.1 µM]
O=C(Nc1ccc(Cl)c(-c2nc3ccccc3o2)c1)c1ccc(-c2cccc([N+](=O)[O-])c2)o1 | -12%
Cc1nc(-c2ccco2)cc([C@H]2CN3CC[C@H]2C[C@@H]3CNCC2CCCCC2)n1 | 3.2µM*
CCC(=O)Nc1ccc(-c2c(-c3ccc(F)cc3)nn(-c3ccc(F)cc3)c2OC(C)=O)cc1 | -23%
CC(=O)c1ccc(N2CCN(C(=O)c3ccc(Cn4c(=O)[nH]c5ccccc5c4=O)cc3)CC2)cc1 | 7.9µM*
CCOCc1nc(C2CCCN(C(=O)NC3CCCC3)C2)no1 (stereo unspecified) | -4%
COC1CCOC2(CCN(C(=O)CCc3ccccc3)CC2)C1 (stereo unspecified) | -1%
CCn1ccc(C(=O)N2[C@@H]3CC[C@H]2CC(NC(=O)c2ccncc2)C3)n1 (stereo partly specified) | 16%
O=C(CO[C@H]1CN(Cc2ccc(C(=O)O)cc2)C[C@H]1F)Nc1ccccc1O | -3%[44.1 µM]
COc1ccc(-c2ccnc3nc(C4CC4)nn23)cc1 | -1%
Cc1c(Cl)cccc1NC(=O)Cn1ccn2nc(-c3ccccc3)c(CO)c2c1=O | 1%
CCN1CCCC2(CCN(C(=O)CCc3n[nH]c(C)c3C)C2)C1=O (stereo unspecified) | -5%
SMILES | Pf Dd2 inh
Cc1ccc(CN2CCc3oc(C)c(C(=O)N4CCC(C(N)=O)CC4)c3C2)cc1 | -20%
O=C(c1ccc(Cl)nc1)N1CCc2nc(C3CC3)nc(-c3ccc(Cl)cc3)c2C1 | -12%
COC[C@H]1CCCN1Cc1nc(C2(O)CCN(C3CCN(C)CC3)CC2)cs1 | -8%[44.1 µM]
CC(=O)N1CCOc2cc(S(=O)(=O)Nc3cccc(C(F)(F)F)c3)c(Cl)cc21 | 13µM*
Cc1noc(C)c1C(=O)NC1CCCc2c1[nH]c1ccc(F)cc21 (stereo unspecified) | -11%
Cc1nc(-c2cccs2)cc([C@H]2CN3CC[C@H]2C[C@@H]3CNC(=O)c2ccccc2)n1 | 7.9µM*
COCc1cc(CNC(=O)Cn2ncc3ccccc3c2=O)[nH]n1 | -1%
Cc1ccc2nc(CN(C)Cc3cc(=O)c4cc(C(N)=O)ccc4[nH]3)[nH]c2c1 | i
CN(C)c1cccc(C(=O)N2CCC(n3cc(-c4nc(C5CC5)no4)nn3)C2)c1 (stereo unspecified) | i
Cc1ccc(C(=O)NC(C(=O)NC2CC2)C2CCN(C(=O)c3ccc4c(c3)OCO4)CC2)cc1 (stereo unspecified) | i
COc1ccc(OC)c(NC(=O)c2ccc3c(Cl)c4c(nc3c2)CCCC4)c1 | -5%
CN(Cc1ccc(F)cc1)Cc1cccn1C | -29%[44.1 µM]
COc1ccc(NC(=O)Cn2c(C)cc3nc4n(c(=O)c32)CCC4)cc1OC | i
CC1=C[C@@H](CN2CCN(C)CC2)[C@H](C(C)C)C[C@H]1Cc1nnc(C)o1 | i
COc1ccc(C(=O)NC2CCN(c3cc(-c4ccccc4)[nH]n3)CC2)c(C)c1 | i
CC(CN1CC2(CCN(C(=O)c3ccc(=O)n(C)n3)CC2)OC1=O)c1ccccc1 (stereo unspecified) | -16%
CCC(CC)n1c(=O)n(CCCc2cccnc2)c2cc(C(=O)O)cnc21 | -9%
Cc1ncsc1CN1CCCCCNC(=O)CC1c1ccccc1 (stereo unspecified) | -2%
Cc1nc(-c2cccs2)cc([C@H]2CN3CC[C@H]2C[C@@H]3CNC(=O)c2ccc(N(C)C)cc2)n1 | 7.1µM*
Fc1ccc(-c2noc(-c3nc(-c4ccncc4)no3)n2)cc1F | i
COc1ccc(CCc2nc3nccc(-c4ccccc4)n3n2)cc1OC | -21%
Cc1ccc(-n2c(C3CCN(C(=O)c4cc(F)ccc4Cl)CC3)n[nH]c2=O)cc1 | i
CCOc1ccc(S(=O)(=O)c2cn(C)c3ccccc3c2=O)cc1 | 0%
